# Measurements: PubChem BioAssay AID2708 (National Center for Advancing Translational Sciences (NCATS), 2010)
# This is one part of the list. Records with an inconclusive call do not appear. Values without a mark were called inactive. Activity calls are given as the source filed them. Calls come from the whole dose curve; as a rule, active = well fitted inhibition curve with a large enough effect; inconclusive = small, poorly fitted or top-dose-only effect; inactive = no such curve, though single readings can be large or run the other way. Peptide text beside a SMILES is read from it. * marks the point of attachment. Bz = O=C(c1ccccc1)*
# Molecular target: ATP-dependent DNA helicase Q1 (Homo sapiens) (UniProt P46063)
# Sequence (P46063 whole entry, looked up): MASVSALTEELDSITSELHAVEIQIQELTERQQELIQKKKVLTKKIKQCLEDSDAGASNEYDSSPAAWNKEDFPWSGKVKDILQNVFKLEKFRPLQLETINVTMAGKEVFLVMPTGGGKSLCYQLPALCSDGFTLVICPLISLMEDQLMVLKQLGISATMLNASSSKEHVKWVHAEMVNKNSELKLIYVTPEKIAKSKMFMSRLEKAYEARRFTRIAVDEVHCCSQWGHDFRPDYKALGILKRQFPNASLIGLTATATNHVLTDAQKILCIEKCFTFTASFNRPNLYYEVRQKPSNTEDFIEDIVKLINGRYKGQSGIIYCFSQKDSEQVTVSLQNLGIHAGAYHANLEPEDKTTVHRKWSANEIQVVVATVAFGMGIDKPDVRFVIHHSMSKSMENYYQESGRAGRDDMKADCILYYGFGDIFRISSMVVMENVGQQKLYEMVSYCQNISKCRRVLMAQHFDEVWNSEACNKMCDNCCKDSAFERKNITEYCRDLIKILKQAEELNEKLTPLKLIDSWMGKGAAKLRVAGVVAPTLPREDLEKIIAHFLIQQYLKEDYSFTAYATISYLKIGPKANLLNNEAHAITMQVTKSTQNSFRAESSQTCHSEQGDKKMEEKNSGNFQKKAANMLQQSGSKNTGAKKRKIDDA
# Assay: Confirmation qHTS Assay for Inhibitors of RecQ-Like Dna Helicase 1 (RECQ1); note: nearly all actives have a fitted effect of over 45% in size
# Settings: RECQ1 helicase DNA unwinding, fluorescence; series mostly up to 229 µM; activity change, negative = inhibition: at the top concentration
# Excerpt: Survival of cells and the faithful propagation of the genome depend on elaborate mechanisms of detecting and repairing DNA damage. Treatment of advanced cancer relies on radiation therapy or chemotherapy, which kill cancer cells by causing extensive DNA damage. It is often found, that cancer cells develop resistance to therapy through enhanced activity of DNA repair functions; this has led to an increased interest in developing drugs that interfere with DNA repair, which could sensitize cancer cells to conventional therapy.
# This validation qHTS assay pertains to human RECQ1, which is important in resolving abnormal DNA structures formed during replication or homologous recombination. Shutting down the expression of RECQ1 leads to chromosomal instability and higher radiation sensitivity in cultured cells.
# The validation assay was a fluorescence quenching based kinetic qHTS for RECQ1 Helicase DNA unwinding. The activity was measured as ATP-dependent separation of a 20-bp DNA duplex extended by 30-nt single-stranded tails (forked duplex). The forked DNA substrate was tagged with rhodamine fluorophore (carboxytetramethyl rhodamine, TAMRA) and BHQ-2 (Black Hole Quencher 2) dark quencher. Strand separation results in an increase in the fluorescence of TAMRA (excitation 525 nm, emission 598 nm). This substrate construct operates in a red-shifted region where very few compound library members have been noted to fluoresce (PubChem AIDs 593 and 594). An additional feature of the assay is the inclusion of 2.5 ug/ml poly (dIdC), to reduce interference by compounds such as DNA intercalators, a major source of false inhibitors.
# Opher Gileadi, Structural Genomics Consortium, University of Oxford
# Screening Center PI: Austin, C.P.
# Screening Center: NIH Chemical Genomics Center [NCGC]
# Three uL of reaction buffer (25 mM Tris-HCl (pH 8.0), 5 mM NaCl, 2 mM MgCl2, 1mM DTT, 0.01% Tween- 20, and 2.5 ug/ml poly(dI-dC), including enzyme (50 nM RECQ1T1), were dispensed into a 1536-well Greiner black assay plate via solenoid-valve based nanoliter dispensers. Compounds (23 nl each in columns 5-48) and control (23 nl each in column 2 as dose-response) were transferred via a Kalypsys pintool equipped with a 1536-pin array. The plates were incubated for 15 min at room temperature, and then 1 ul of substrates (200 nM DNA and 2 mM ATP, final concentrations) was added to start the reaction. The plate was transferred into a ViewLux high-throughput CCD imager where the reaction progress was measured in a discontinuous kinetic mode (two reads spaced 2 hours apart, with intermediate room temperature incubation of the covered assay plate) by using standard red-fluorescence optics (excitation filter 525 nm, emission filter 598 nm). Enzyme-free and vehicle (DMSO) controls were included for signal normalization.
# % is set by controls: 0 for no effect and ±100 for the full control effect; potency is the fitted concentration of half-maximal effect.
Structure (SMILES),"activity change, negative = inhibition",Potency
O=C(N/N=C/c1sc(N2CCCCC2)nc1-c1cccs1)c1cccnc1,4.33% [at 114 µM],
CC1(C)OC2CC(=O)OC[C@@]23C1CC(=O)[C@]1(C)C3CC[C@@]2(C)C(c3ccoc3)OC(=O)C3O[C@@]321 (some centres not stated),0.401%,
CC1Cc2ccccc2N1C(=O)CSc1nnc(-c2ccc(S(=O)(=O)N3CCCC3)cc2)n1C (configuration not stated),7.7%,
O=C(CCn1nnc2ccccc2c1=O)N[C@@H](Cc1c[nH]c2ccccc12)C(=O)O,2.77%,
O=C(c1cc2c(s1)CCC2)N1CCN(c2ccccc2)CC1,,39.8 µM (active)
Cc1ccccc1NC(=O)CN1C(=O)N/C(=C\c2cccn2-c2cccc(C(=O)O)c2)C1=O,,31.6 µM (active)
O=C(NC(Cc1ccccc1)C(=O)N1CCCC1C(=O)O)c1ccccc1 (stereo not drawn) (Bz-Phe-Pro-OH; configuration not given here),1.28%,
Cc1ccc(C)n1C(Cc1ccccc1)C(=O)O (configuration not stated),,22.4 µM (active)
CC(=O)Nc1ccc(Nc2c3ccccc3nc3ccccc23)cc1,,22.4 µM (active)
c1ccc(CSc2nnc(-c3ccco3)c(-c3ccco3)n2)cc1,,39.8 µM (active)
O=C(NCc1ccccc1)C1=C[C@@H](C2CCCCC2)C[C@@H](OCc2ccc(CO)cc2)O1,-5.77% [at 114 µM],
COc1cc(C2C(C(=O)c3ccc(C)o3)=C(O)C(=O)N2CCc2ccccc2)ccc1O (configuration not stated),11.1%,
O=C(NC(Cc1c[nH]c2ccccc12)C(=O)O)/C(=C/c1ccco1)NC(=O)c1ccccc1 (configuration not stated),3.08%,
COc1ccc(-c2nc3c(c(SCC(=O)Nc4ccc(C(=O)O)cc4)n2)Cc2ccccc2O3)cc1,,2.89 µM (active)
O=C(O)CCn1c(SCc2cc(=O)n3ccccc3n2)nc2ccsc2c1=O,1.05%,
CC(C)(O)c1ccccc1CC[C@H](SCC1(CC(=O)O)CC1)c1cccc(/C=C/c2ccc3ccc(Cl)cc3n2)c1,,40.8 µM (active)
Oc1ccc(N=Cc2sc3ccccc3c2Cl)cc1,-1.16% [at 114 µM],
